# PubChem BioAssay (NCATS)
# “And” between values parts separate entries of the source, which are not always exact repeats. Identical values can stand only once. Inconclusive results are not listed. A call without a number means that no potency is given here. The source made the active and inactive calls. Unless noted, calls follow the shape of the dose curve; as a rule, active = well fitted curve in the direction sought with a large enough effect; inconclusive = small, poorly fitted or top-dose-only effect, or another doubt; inactive = no such curve, though single readings can be large; an effect the other way counts as inactive or inconclusive.
# Tests used:
# [1] = biological target: Retinoic acid receptor RXR-alpha (Homo sapiens) (UniProt P19793); assay: qHTS assay for small molecule agonists of retinoid X receptor alpha signaling (AID 588544; calls by dose curve)
# Chain of Retinoic acid receptor RXR-alpha (Homo sapiens) (P19793 whole entry, looked up): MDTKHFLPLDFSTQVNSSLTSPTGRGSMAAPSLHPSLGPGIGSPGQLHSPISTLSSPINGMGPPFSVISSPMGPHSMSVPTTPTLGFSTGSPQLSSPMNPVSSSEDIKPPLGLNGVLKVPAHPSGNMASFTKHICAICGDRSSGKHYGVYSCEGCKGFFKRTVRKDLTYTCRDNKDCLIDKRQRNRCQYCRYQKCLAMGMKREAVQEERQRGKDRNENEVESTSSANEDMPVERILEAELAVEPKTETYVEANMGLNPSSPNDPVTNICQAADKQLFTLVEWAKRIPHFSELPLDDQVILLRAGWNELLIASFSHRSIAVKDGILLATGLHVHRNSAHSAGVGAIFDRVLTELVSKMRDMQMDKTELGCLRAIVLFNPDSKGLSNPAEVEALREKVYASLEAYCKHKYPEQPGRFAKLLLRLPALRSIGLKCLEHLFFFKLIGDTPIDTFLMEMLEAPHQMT
# [2] = biological target: Thyroid hormone receptor beta (Homo sapiens) (UniProt P10828); assay: qHTS assay for small molecule agonists of thyroid hormone receptor beta signaling (AID 588545; calls by dose curve)
# Chain of Thyroid hormone receptor beta (Homo sapiens) (P10828 whole entry, looked up): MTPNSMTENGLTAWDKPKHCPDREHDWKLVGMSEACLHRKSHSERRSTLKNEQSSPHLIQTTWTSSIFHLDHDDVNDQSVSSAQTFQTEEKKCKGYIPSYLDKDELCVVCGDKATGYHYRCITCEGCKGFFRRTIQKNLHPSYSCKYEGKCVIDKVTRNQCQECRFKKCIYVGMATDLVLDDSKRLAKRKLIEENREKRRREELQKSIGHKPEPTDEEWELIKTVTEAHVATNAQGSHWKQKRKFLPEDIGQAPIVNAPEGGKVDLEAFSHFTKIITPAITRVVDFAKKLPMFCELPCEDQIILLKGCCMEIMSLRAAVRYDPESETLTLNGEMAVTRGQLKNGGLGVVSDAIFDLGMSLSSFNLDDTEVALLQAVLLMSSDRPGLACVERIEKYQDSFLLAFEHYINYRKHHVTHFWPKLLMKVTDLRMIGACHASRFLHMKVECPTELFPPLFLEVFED
# Method in brief: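 Stimulation of a TR-driven beta-lactamase reporter was quantified in GripTite HEK 293 cells. Compound series ran for 18 hrs; curves were normalized to T3 and DMSO controls and fitted to yield EC50.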
# [3] = qHTS assay for small molecule antagonists of retinoid X receptor alpha signaling (AID 588546; active = well fitted inhibition curve with a large enough effect in the signal ratio, with a control signal flat, not every such curve was filed as active; the % refers to the signal ratio;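 also: cells stimulated with 9-cis-retinoic acid as agonist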); details: HEK293T RXRa-UAS-bla, beta-lactamase ratio, antagonist mode; measured here: W530 green channel, cytotoxicity proxy
# Method in brief: (§1)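 Beta-lactamase reporter inhibition, read as CCF4 fluorescence ratio (ex 405, em 460/530 nm) after 2 h at RT. HEK293T UAS-bla cells, 2500/well, were stimulated with 9-cis-RA at 500 or 100 nM final alongside test compound for 18 h at 37 C.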
# [4] = biological target: Retinoic acid receptor RXR-alpha (Homo sapiens) (UniProt P19793); assay: as above; details: HEK293T RXRa-UAS-bla, beta-lactamase ratio, antagonist mode
# Method in brief: as §1
# [5] = biological target: Thyroid hormone receptor beta (Homo sapiens) (UniProt P10828); assay: qHTS assay for small molecule antagonists of thyroid hormone receptor beta signaling (AID 588547; active = well fitted inhibition curve with a large enough effect in the signal ratio, with a control signal flat, not every such curve was filed as active; the % refers to the signal ratio;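 also: cells stimulated with 0.4 nM T3 agonist during compound exposure; series mostly up to about 77 µM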); details: TR-UAS-bla HEK293, beta-lactamase ratio, antagonist mode, 18 h
# Method in brief: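 Inhibition of T3-driven (0.4nM final) beta-lactamase reporter activity was measured over 0.59 nM to 92 uM compound after 18 h at 37 C. The cells were GripTite HEK293 TR-UAS-bla in charcoal/dextran-stripped serum, with CCF4 ratio read-out and IC50 from Hill fits.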
# [6] = biological target: Voltage-gated inwardly rectifying potassium channel KCNH2 (Homo sapiens) (UniProt Q12809); assay: qHTS Assay for Small Molecule Inhibitors of the Human hERG Channel Activity (AID 588834);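 also: top concentration of the series differs between compounds; lower thallium flux fluorescence means stronger hERG block; nearly all actives have a fitted effect of over 50% in size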
# Chain of Voltage-gated inwardly rectifying potassium channel KCNH2 (Homo sapiens) (Q12809 whole entry, looked up): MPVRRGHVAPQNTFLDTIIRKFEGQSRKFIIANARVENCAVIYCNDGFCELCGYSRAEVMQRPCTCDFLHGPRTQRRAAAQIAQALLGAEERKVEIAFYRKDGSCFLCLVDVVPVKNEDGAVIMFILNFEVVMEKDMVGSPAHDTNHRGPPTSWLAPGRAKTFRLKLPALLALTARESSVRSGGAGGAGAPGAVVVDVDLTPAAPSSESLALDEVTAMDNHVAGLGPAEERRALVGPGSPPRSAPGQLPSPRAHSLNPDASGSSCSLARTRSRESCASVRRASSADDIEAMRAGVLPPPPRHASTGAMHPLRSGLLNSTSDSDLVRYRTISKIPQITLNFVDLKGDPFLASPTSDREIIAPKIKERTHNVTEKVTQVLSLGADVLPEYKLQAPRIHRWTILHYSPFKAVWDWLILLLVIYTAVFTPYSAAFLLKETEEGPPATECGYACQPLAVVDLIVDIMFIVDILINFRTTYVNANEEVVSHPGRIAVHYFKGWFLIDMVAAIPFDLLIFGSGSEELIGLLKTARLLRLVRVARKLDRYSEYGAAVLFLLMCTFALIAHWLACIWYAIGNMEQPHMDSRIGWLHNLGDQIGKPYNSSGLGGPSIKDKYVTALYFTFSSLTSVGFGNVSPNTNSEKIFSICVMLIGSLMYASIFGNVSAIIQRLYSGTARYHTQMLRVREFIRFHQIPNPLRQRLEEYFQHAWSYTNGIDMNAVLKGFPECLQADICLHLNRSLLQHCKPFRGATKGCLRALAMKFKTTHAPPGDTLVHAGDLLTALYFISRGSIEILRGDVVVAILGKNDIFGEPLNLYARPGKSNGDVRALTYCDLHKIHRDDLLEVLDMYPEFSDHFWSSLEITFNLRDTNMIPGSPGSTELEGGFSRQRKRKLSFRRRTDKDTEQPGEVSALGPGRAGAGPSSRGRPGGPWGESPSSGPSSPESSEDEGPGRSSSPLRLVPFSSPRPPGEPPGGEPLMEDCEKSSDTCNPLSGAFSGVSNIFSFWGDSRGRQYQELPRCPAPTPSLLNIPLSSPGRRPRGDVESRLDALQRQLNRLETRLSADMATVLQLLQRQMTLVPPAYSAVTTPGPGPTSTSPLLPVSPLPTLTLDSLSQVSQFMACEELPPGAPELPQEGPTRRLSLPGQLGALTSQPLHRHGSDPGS
# Method in brief: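 Measured: FluxOR fluorescence after thallium stimulation in U2OS cells transduced with hERG by baculovirus. Compounds pre-incubated around 10 min; medium Opti-MEM with 2% FCS. AC50 from Hill equation.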
# [7] = biological target: Luciferin 4-monooxygenase (Photinus pyralis) (UniProt P08659); assay: Biochemical firefly luciferase enzyme assay for NPC (AID 624030);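 also: purified P. pyralis luciferase at 10 nM with luciferin and ATP substrate; series mostly up to about 59 µM; nearly all actives have a fitted effect of over 70% in size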
# Chain of Luciferin 4-monooxygenase (Photinus pyralis) (P08659 whole entry, looked up): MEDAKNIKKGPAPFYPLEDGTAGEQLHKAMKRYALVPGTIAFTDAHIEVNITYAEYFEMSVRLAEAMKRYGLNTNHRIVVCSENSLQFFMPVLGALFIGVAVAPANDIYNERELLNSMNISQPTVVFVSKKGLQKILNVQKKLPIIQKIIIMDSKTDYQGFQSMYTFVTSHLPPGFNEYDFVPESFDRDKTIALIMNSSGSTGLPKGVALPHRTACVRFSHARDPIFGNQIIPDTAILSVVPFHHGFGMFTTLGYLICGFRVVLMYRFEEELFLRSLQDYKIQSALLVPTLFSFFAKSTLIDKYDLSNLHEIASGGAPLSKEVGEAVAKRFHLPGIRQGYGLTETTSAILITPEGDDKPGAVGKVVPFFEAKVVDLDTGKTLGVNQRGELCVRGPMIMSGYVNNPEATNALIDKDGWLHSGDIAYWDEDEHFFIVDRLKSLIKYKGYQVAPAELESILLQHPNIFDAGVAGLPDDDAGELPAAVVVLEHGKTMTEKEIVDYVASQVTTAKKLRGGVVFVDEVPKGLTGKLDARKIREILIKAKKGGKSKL
# Method in brief: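 Direct inhibition of firefly luciferase enzyme (10 nM final, 50 mM Tris Acetate) assessed by luminescence within 5 minutes. Percent activity scaled between DMSO and PTC124 positive control, with concentration-effect curves classified by fit quality and response.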
# [8] = S16 Schwann cell viability assay (CellTiter-Glo assay) (AID 624031);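 also: native untransfected S16 rat Schwann cells; cellular ATP luminescence as a viability measure; series mostly up to about 58 µM; nearly all actives have a fitted effect of over 70% in size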
# Method in brief: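 Following overnight culture in 10% FBS DMEM, parental S16 rat Schwann cells are dosed for 24 h at 37 °C. Viability is read as CellTiter-Glo luminescence and expressed as % activity relative to DMSO (0%) and no-cell wells.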
# [9] = S16 Schwann cell PMP22 intronic element firefly luciferase assay (AID 624032); also: series mostly up to about 58 µM; nearly all actives have a fitted effect of over 30% in size
# Method in brief: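 Luciferase reporter of PMP22 intronic-element expression in stably transfected S16 rat Schwann cells, read by ONE-Glo luminescence after 24 h compound exposure at 37 C. Activity scaled between DMSO (0%) and positive-control PTC124; concentration-effect curves quality-classified.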
SMILES,outcome [1],outcome [2],max response [3],max response [4],activity change % (negative = inhibition) [5],Potency [6],Potency [7],Potency [8],Potency [9]
CCCCCCCCCCCCCCCC(=O)OC(C)C,inactive,inactive,-10.7%,8.58% (inactive),-1.02% (inactive),inactive,inactive,inactive,inactive
CCCCCCCCCCCCCCCCCC(=O)O,inactive,–,-4.53% and -8.3% and -3.54%,-9.45% (inactive) and 1.81% (inactive) and 3.06% (inactive),–,inactive,inactive,inactive,inactive
COc1cc(CNC(=O)CCCC/C=C/C(C)C)ccc1O,inactive,inactive,9.1%,4.06% (inactive),11.7% (inactive) and 10.6% (inactive),inactive,inactive,inactive,–
CC(C)(C)NCC(O)COc1nsnc1N1CCOCC1 (stereo unspecified),–,–,–,–,–,inactive,–,–,–
O=C(O)c1cc(=O)c2ccccc2[nH]1,–,–,–,–,–,inactive,–,–,–
CC(C)NCC(O)COc1cccc2ccccc12 (stereo unspecified),inactive,inactive,8.19%,-18.2% (inactive),-9.73% (inactive) and -17.8% (inactive),–,–,–,–
N=C1N=C(N)c2cc3ccccc3cc21,inactive,inactive,-9.13%,48.9% (inactive),8.6% (inactive),–,inactive,–,–
O=C(Nc1ccccc1)c1cc([N+](=O)[O-])ccc1Cl,–,inactive,-9.1%,-13.8% (inactive),9.48% (inactive),inactive,–,–,–
CO/N=C(\C(=O)N[C@@H]1C(=O)N2C(C(=O)O)=C(COC(C)=O)CS[C@H]12)c1csc(N)n1 (stereo in doubt),–,–,–,–,–,inactive,–,–,–
CN1CCC[C@H]1c1cccnc1,–,inactive,–,–,-9.11% (inactive) and 5.66% (inactive),inactive,–,–,–
